Results: PubChem BioAssay
Values joined by “and” are separate entries in the source; they are usually repeats but may differ in a detail not shown here. Identical values can stand only once. Results filed as inconclusive are left out. Active and inactive are the calls of the source.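 The calls were made as follows, unless noted: active = normalized viability below 100% at a tested concentration; inactive = the rest.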 Where a SMILES comes first, the peptide text is derived from it. [ ]: non-standard residue; d: D form. The star is where a group is joined. Sta = CC(C)C[C@H](N)[C@@H](O)CC(=O)O; Isovaleryl = CC(C)CC(=O)*

Columns and labels:
[1] = stimulators of nuclear beta-catenin in C2C12, primary screen, imaging, WNT3A-conditioned medium, mouse C2C12, NPC library (AID 1117326; in the data active = nuclear beta-catenin stimulation mostly above about 4.2%, no sharp cut-off; inactive = mostly below about 10%); settings: stronger effect = higher value
[2] = stimulators of insulin release from INS-1E, primary screen, cell-based, 5 mM glucose, NPC library (AID 1117329;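 active = compound raises insulin release from rat beta cells at 5 mM glucose, no numeric limit stated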); settings: rat INS-1E insulin secretion, at 10 µM, stronger effect = higher value
[3] = growth inhibition of GSK3B-pretreated HCT116 cells – cell-based, CellTiter-Glo, 0.2 to 20 µM (AID 1117336;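 active = compounds lowering colon cancer cell viability after pretreatment blocking the GSK3B kinase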); settings: HCT116 viability after GSK3B inhibitor, at 20 µM, stronger effect = higher value
[4] = inhibition of endothelial tube formation, primary screen, imaging, VEGF stimulated, CD31 staining, tube area, NPC library (AID 1117340;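 active = compound that reduces growth-factor-driven endothelial tube area in a mixed cell culture, no cutoff stated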); settings: VEGF-stimulated ADSC/ECFC co-culture, at 10 µM, stronger effect = higher value
[5] = glucagon-like peptide 1 release enhancers, primary assay, NCI-H716 cell line, NPC library (AID 1117341;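 active = compound raises GLP1 secretion from the human gut endocrine cells, with no numeric limit stated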); settings: NCI-H716 cells, at 10 µM, stronger effect = higher value
[6] = HCT116 colon cancer cell growth inhibition, primary screen, CellTiter-Glo luminescence, NPC library (AID 1117342;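 active = compounds that lower survival of HCT116 colon cancer cells in the luminescence readout, no numeric limit stated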); settings: at 20 µM (top of the series)
[7] = CellTiter-Glo luminescent readout of SW480 viability loss, NPC library primary (AID 1117343;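 active = compounds that lower viability of the colon cancer cells in the luminescence readout, with no numeric limit stated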); settings: CellTiter-Glo luminescence; at 20 µM (top of the series) unless noted
[8] = decreased DLD-1 cellular survival, CellTiter-Glo luminescent readout, NPC compound collection, primary HTS (AID 1117346;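 active = compounds that lower survival of DLD-1 colon cancer cells in the luminescence readout, no cutoff given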); settings: DLD-1 viability, CellTiter-Glo luminescence; at 20 µM (top of the series)
[9] = growth inhibition of DIPG glioma cells, dose response, cell-based, SU-DIPG-XVII, MIPE5.0, CellTiter-Glo, qHTS (AID 1347060; cut-off not given, nearly all actives have AC50 up to about 26 µM;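 as to AC50: cells exposed to compound for 48 hours before viability readout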); settings: SU-DIPG-XVII viability, CellTiter-Glo ATP luminescence
[10] = growth inhibition of DIPG glioma cells, dose response, cell-based, SU-DIPG-XIII, MIPE4.0, CellTiter-Glo, qHTS (AID 1347061; cut-off not given, nearly all actives have AC50 up to about 37 µM;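 also: cells exposed to compound for 48 hours before readout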); settings: SU-DIPG-XIII viability, CellTiter-Glo ATP luminescence
[11] = SU-DIPG-VI glioma cell viability, MIPE4.0 library, CellTiter-Glo luminescence, qHTS (AID 1347066; cut-off not given, nearly all actives have AC50 up to about 30 µM;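 also: cells exposed to compound for 48 hours before readout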); settings: CellTiter-Glo ATP luminescence
[12] = sensitizers of A549 cells to miR-34 induction, primary screen, imaging, A549 dox-inducible miR-34, nuclei and caspase counts (AID 1347080;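 active = compounds whose cell count with miR-34 switched on is under 0.7 times the count with it off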); settings: A549 miR-34 inducible, Hoechst nuclei count, 48 h
[13] = ovarian cancer cell viability with rucaparib, profiling panel, oncology-focused library, rucaparib conditional (AID 1508598); settings: patient-derived ovarian cancer cells, CellTiter-Glo viability, 144 h, stronger effect = lower value
[14] = viability rescue of complex I mutant cybrids, primary screen, cell-based, galactose medium, ATP luminescence (AID 1645843;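 active = z-score of at least 1.8 in each of two replicates, scored against plate mean and spread of sample wells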;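 also: positive z means more ATP and so rescue of galactose-driven cybrid death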); settings: complex I mutant cybrid cells, 72 h, stronger effect = higher value
[15] = liver-stage malaria parasite growth inhibition, primary screen, cell-based, HepG2, luciferase luminescence, HepG2 viability (AID 624349; in the data active = parasite load remaining mostly below about 12%, no sharp cut-off; inactive = mostly above about 10%;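 also: 100% = mean of DMSO negative control wells on the same plate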); settings: P. berghei liver stage in HepG2, luciferase luminescence, concentration not given here; parasite load remaining: stronger effect = lower value; viability: measured here: HepG2 viability without parasites
[16] = SU-DIPG-XXV glioma cell viability, MIPE5.0 library, qHTS (AID 1347068; cut-off not given, nearly all actives have IC50 up to about 30 µM)
[17] = survival rescue of mitochondrial mutant cells in low glucose, primary screen, MELAS cybrids, Rieske KO mouse fibroblasts, CellTiter-Glo (AID 1508586;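 active = mean z-score across replicates of 1.96 or higher in either the MELAS or the Rieske mutant cell line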;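 also: z relative to plate mean and SD of compound and empty wells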)
[18] = molecular target: NAD(+) hydrolase SARM1 (Homo sapiens) (UniProt Q6SZW1); assay: SARM1 TIR NADase inhibitors, cell lysate, NAD-Glo luminescence (AID 1508614;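 active = compound whose remaining NAD level is above about 45 nM, limit read from the data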;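 also: higher remaining NAD means stronger inhibition of SARM1 NADase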); settings: SAM-TIR HEK293T lysate NADase, at 1 µM, stronger effect = higher value
[19] = test system: Aerobactin synthetase IucA (Klebsiella pneumoniae); assay: IucA aerobactin synthetase inhibitors, biochemical, Tocris library, absorbance (AID 1345561; call rule not given here;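 also: 100% = enzyme without compound and 0% = no enzyme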); settings: purified IucA enzyme assay, absorbance (OD) read-out; stronger effect = lower value;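 tested at 8 µM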
[20] = stronger effect = lower value, cell number ratio, induced over uninduced
[21] = measured here: relative caspase fold change +Dox/-Dox
[22] = measured here: total cells with miR-34 induction, stronger effect = lower value
[23] = measured here: total cells without miR-34 induction
[24] = MELAS cybrid survival, CellTiter-Glo 48 h, stronger effect = higher value
[25] = Rieske KO mouse fibroblast survival, CellTiter-Glo 72 h

Sequence of NAD(+) hydrolase SARM1 (Homo sapiens) (Q6SZW1 whole entry, looked up): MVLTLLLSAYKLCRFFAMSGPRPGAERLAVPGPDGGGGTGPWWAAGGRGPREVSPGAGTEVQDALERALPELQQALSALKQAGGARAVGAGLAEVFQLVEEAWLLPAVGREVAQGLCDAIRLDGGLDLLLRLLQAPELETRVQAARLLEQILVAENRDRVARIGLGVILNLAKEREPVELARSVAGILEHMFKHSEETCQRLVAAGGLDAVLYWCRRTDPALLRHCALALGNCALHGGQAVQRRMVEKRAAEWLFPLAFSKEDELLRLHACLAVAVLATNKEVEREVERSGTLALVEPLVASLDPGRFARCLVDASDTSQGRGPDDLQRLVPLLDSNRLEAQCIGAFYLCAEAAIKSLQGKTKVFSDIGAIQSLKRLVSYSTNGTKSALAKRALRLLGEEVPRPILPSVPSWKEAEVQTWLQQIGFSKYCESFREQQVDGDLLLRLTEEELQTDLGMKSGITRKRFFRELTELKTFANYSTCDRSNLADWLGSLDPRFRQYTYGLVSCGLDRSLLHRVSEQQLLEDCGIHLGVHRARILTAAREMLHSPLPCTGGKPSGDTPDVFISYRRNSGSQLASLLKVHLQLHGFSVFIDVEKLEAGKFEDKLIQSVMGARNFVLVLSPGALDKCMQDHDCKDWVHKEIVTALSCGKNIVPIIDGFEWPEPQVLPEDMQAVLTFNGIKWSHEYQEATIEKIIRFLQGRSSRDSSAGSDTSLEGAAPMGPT

CCN(CC)CCNC(=O)c1c(C)[nH]c(/C=C2\C(=O)Nc3ccc(F)cc32)c1C
inactive: nuclear beta-catenin stimulation ([1]; at 10 µM) 0.3% | GLP1 secretion stimulation [5] 18.2% | fold change [12, 20] 0.916 | viability ([13]; at 0.000305 µM, OCI-C5x cells, with rucaparib 10 µM, 100% = cells with rucaparib alone) 110% | viability ([13]; at 0.000305 µM, OCI-C5x cells, without rucaparib) 107% | viability ([13]; at 0.00122 µM, OCI-C5x cells, with rucaparib 10 µM, 100% = cells with rucaparib alone) 114% | viability ([13]; at 0.00122 µM, OCI-C5x cells, without rucaparib) 102% | viability ([13]; at 0.00488 µM, OCI-C5x cells, with rucaparib 10 µM, 100% = cells with rucaparib alone) 113% | viability ([13]; at 0.00488 µM, OCI-C5x cells, without rucaparib) 108% | viability ([13]; at 0.0195 µM, OCI-C5x cells, with rucaparib 10 µM, 100% = cells with rucaparib alone) 115% | viability ([13]; at 0.0781 µM, OCI-C5x cells, with rucaparib 10 µM, 100% = cells with rucaparib alone) 118% | viability ([13]; at 0.0781 µM, OCI-C5x cells, without rucaparib) 111% | viability ([13]; at 0.313 µM, OCI-C5x cells, with rucaparib 10 µM, 100% = cells with rucaparib alone) 123% | viability ([13]; at 0.313 µM, OCI-C5x cells, without rucaparib) 113% | viability ([13]; at 1.25 µM, OCI-C5x cells, with rucaparib 10 µM, 100% = cells with rucaparib alone) 126% | viability ([13]; at 1.25 µM, OCI-C5x cells, without rucaparib) 117% | viability ([13]; at 1.25 µM, OCI-P5x cells, without rucaparib) 104% | z-score [14] -1
715: cell count [12, 22]
active: insulin secretion stimulation [2] 47.3% | viability decrease [3] 108% | tube area decrease [4] 103% | inhibition of viability [6] 110% | viability decrease (inhibition) [7] 127% | viability decrease (inhibition) [8] 93.4% | AC50 [9] 7.42 µM | AC50 [10] 38.2 µM | AC50 [11] 21.5 µM | viability ([13]; at 0.000305 µM, OCI-P5x cells, with rucaparib 20 µM, 100% = cells with rucaparib alone) 84% | viability ([13]; at 0.000305 µM, OCI-P5x cells, without rucaparib) 93.8% | viability ([13]; at 0.00122 µM, OCI-P5x cells, with rucaparib 20 µM, 100% = cells with rucaparib alone) 98.6% | viability ([13]; at 0.00122 µM, OCI-P5x cells, without rucaparib) 88.3% | viability ([13]; at 0.00488 µM, OCI-P5x cells, with rucaparib 20 µM, 100% = cells with rucaparib alone) 96.3% | viability ([13]; at 0.00488 µM, OCI-P5x cells, without rucaparib) 97.4% | viability ([13]; at 0.0195 µM, OCI-C5x cells, without rucaparib) 99.1% | viability ([13]; at 0.0195 µM, OCI-P5x cells, with rucaparib 20 µM, 100% = cells with rucaparib alone) 98.7% | viability ([13]; at 0.0195 µM, OCI-P5x cells, without rucaparib) 95.9% | viability ([13]; at 0.0781 µM, OCI-P5x cells, with rucaparib 20 µM, 100% = cells with rucaparib alone) 95% | viability ([13]; at 0.0781 µM, OCI-P5x cells, without rucaparib) 99.9% | viability ([13]; at 0.313 µM, OCI-P5x cells, with rucaparib 20 µM, 100% = cells with rucaparib alone) 93.2% | viability ([13]; at 0.313 µM, OCI-P5x cells, without rucaparib) 99.5% | viability ([13]; at 1.25 µM, OCI-P5x cells, with rucaparib 20 µM, 100% = cells with rucaparib alone) 89.1% | viability ([13]; at 5 µM, OCI-C5x cells, with rucaparib 10 µM, 100% = cells with rucaparib alone) 60.6% | viability ([13]; at 5 µM, OCI-C5x cells, without rucaparib) 21.7% | viability ([13]; at 5 µM, OCI-P5x cells, with rucaparib 20 µM, 100% = cells with rucaparib alone) 1.9% | viability ([13]; at 5 µM, OCI-P5x cells, without rucaparib) 12.8%
780: cell count [12, 23]
1.17: fold change [12, 21]
-2%: nuclear beta-catenin stimulation ([1]; stimulation, at 2 µM)

CCN[C@H]1C[C@H](C)S(=O)(=O)c2sc(S(N)(=O)=O)cc21
73% and 119%: viability [15]
inactive: parasite load remaining [15] 70.8% and 54% | nuclear beta-catenin stimulation ([1]; at 10 µM) 0.6% | insulin secretion stimulation [2] 2.65% | viability decrease [3] 10.3% | tube area decrease [4] -2.8% | GLP1 secretion stimulation [5] 2.1% | inhibition of viability [6] 4.1% | viability decrease (inhibition) [7] -12.1% | viability decrease (inhibition) [8] 3.2% | outcome [9] | outcome [10] | outcome [11] | outcome [16] | fold change [12, 20] 0.888 and 0.89 | z-score [17, 24] -0.0417 and -1.04 | z-score [14] 0.255
8830 and 9540: cell count [12, 22]
-0.635 and -0.666: z-score [17, 25]
0.692 and 0.631: fold change [12, 21]
1.7%: nuclear beta-catenin stimulation ([1]; stimulation, at 2 µM)
9940 and 10700: cell count [12, 23]

CCCCCOC(=O)Nc1nc(=O)n([C@@H]2O[C@H](C)[C@@H](O)[C@H]2O)cc1F
inactive: nuclear beta-catenin stimulation ([1]; at 10 µM) 0.5% | insulin secretion stimulation [2] -0.1% | viability decrease [3] -9.5% | tube area decrease [4] 5.3% | GLP1 secretion stimulation [5] -0.5% | inhibition of viability [6] 0.7% | viability decrease (inhibition) [7] -2% | viability decrease (inhibition) [8] -8.6% | outcome [9] | outcome [10] | outcome [11] | outcome [16] | remaining NAD [18] 10 nM
-1.4%: nuclear beta-catenin stimulation ([1]; stimulation, at 2 µM)

CC1(c2ccccc2)OC(C(=O)O)=CC1=O (stereo not given)
0.832: fold change [12, 21]
9820: cell count [12, 22]
inactive: nuclear beta-catenin stimulation ([1]; at 10 µM) 0.9% | insulin secretion stimulation [2] 0.9% | viability decrease [3] 1.95% | tube area decrease [4] 0.2% | GLP1 secretion stimulation [5] 1.1% | inhibition of viability [6] -7.4% | viability decrease (inhibition) [7] 4.5% | viability decrease (inhibition) [8] 4.95% | remaining activity [19] 122% | fold change [12, 20] 0.98 | z-score [14] -0.34
1.2%: nuclear beta-catenin stimulation ([1]; stimulation, at 2 µM)
10000: cell count [12, 23]

CCC(C)(Oc1ccc(C2(c3ccc(OC(C)(CC)C(=O)O)cc3)CCCCC2)cc1)C(=O)O (stereo not given)
0.575: z-score [17, 25]
-1.3%: nuclear beta-catenin stimulation ([1]; stimulation, at 2 µM)
inactive: nuclear beta-catenin stimulation ([1]; at 10 µM) -1.5% | insulin secretion stimulation [2] 1.2% | viability decrease [3] -30.5% | tube area decrease [4] 0.6% | GLP1 secretion stimulation [5] 4.1% | inhibition of viability [6] -3.43% | viability decrease (inhibition) [7] 15.4% | viability decrease (inhibition) [8] -14.6% | outcome [9] | outcome [10] | outcome [11] | outcome [16] | fold change [12, 20] 0.893 | z-score [17, 24] -0.322
9130: cell count [12, 22]
10200: cell count [12, 23]
0.926: fold change [12, 21]

CC(C)CC(=O)N[C@H](C(=O)N[C@H](C(=O)N[C@@H](CC(C)C)[C@@H](O)CC(=O)N[C@@H](C)C(=O)N[C@@H](CC(C)C)[C@@H](O)CC(=O)O)C(C)C)C(C)C (Isovaleryl-VV[Sta]A[Sta]-OH)
-0.3%: nuclear beta-catenin stimulation ([1]; stimulation, at 2 µM)
-0.328: z-score [17, 25]
7720 and 5130: cell count [12, 22]
inactive: parasite load remaining [15] 101% | nuclear beta-catenin stimulation ([1]; at 10 µM) -1.6% | insulin secretion stimulation [2] 4.9% | viability decrease [3] -3.4% | tube area decrease [4] -25.1% | GLP1 secretion stimulation [5] 0.5% | inhibition of viability [6] 4% | viability decrease (inhibition) [7] -0.3% | outcome [9] | outcome [10] | outcome [11] | outcome [16] | fold change [12, 20] 0.91 and 1.02 | z-score [17, 24] -1.11
1.28 and 1.09: fold change [12, 21]
8480 and 5040: cell count [12, 23]
102%: viability [15]
active: viability decrease (inhibition) [8] 13%

O=C1OC(OC(=O)c2cccnc2Nc2cccc(C(F)(F)F)c2)c2ccccc21 (stereo not given)
8060: cell count [12, 23]
active: tube area decrease [4] 72.7% | viability decrease (inhibition) [7] 115%
11%: nuclear beta-catenin stimulation ([1]; stimulation, at 2 µM)
inactive: nuclear beta-catenin stimulation ([1]; at 10 µM) 21.1% | insulin secretion stimulation [2] 2.7% | viability decrease [3] 17.5% | GLP1 secretion stimulation [5] 1.3% | inhibition of viability [6] 10.2% | viability decrease (inhibition) [8] 31.2% | remaining activity [19] 120% | fold change [12, 20] 0.992 | z-score [14] -0.625
7990: cell count [12, 22]
1.33: fold change [12, 21]
